# Unmarked numbers belong to inactive results. Results filed as inconclusive are left out. Activity calls are given as the source filed them. Unless noted, calls come from the whole dose curve; as a rule, active = well fitted curve in the direction sought with a large enough effect; inconclusive = small, poorly fitted or top-dose-only effect, or another doubt; inactive = no such curve, though single readings can be large; an effect the other way counts as inactive or inconclusive.
# Tests used:
# [1] = molecular target: Cytochrome P450 1A2 (Homo sapiens) (UniProt P05177); test: p450-cyp1a2 (AID 410; calls by dose curve;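 note: -100% = full effect of reference inhibitor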)
# Sequence of Cytochrome P450 1A2 (Homo sapiens) (P05177 whole entry, looked up): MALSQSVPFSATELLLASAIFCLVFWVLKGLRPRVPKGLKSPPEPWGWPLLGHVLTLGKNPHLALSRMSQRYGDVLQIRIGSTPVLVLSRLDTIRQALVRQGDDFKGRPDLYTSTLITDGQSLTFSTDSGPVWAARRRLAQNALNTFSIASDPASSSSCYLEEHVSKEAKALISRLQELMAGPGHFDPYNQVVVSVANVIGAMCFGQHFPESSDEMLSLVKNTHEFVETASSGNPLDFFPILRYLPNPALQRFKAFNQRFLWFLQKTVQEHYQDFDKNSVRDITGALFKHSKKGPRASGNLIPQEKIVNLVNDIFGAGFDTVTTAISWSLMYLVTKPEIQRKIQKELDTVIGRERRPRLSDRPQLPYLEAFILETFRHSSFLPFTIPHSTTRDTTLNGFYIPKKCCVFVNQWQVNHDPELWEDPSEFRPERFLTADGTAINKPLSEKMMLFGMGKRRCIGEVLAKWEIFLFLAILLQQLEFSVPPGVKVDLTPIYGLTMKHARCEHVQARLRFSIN
# Method in brief: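 Luminescent demethylation readout: Luciferin-ME (100uM, equal to Km) turned over by 20nM CYP1A2 for 60 min at room temperature after NADPH regeneration addition, following 10 min compound preincubation. Normalization used 57 uM furafylline as full inhibition.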
# [2] = NFAT Signaling Pathway (AID 444; active = well fitted curve in either direction with a large enough effect, not every such curve was filed as active;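 note: carbachol stimulus at about its EC50 of 1 µM final; % is set by controls: 0 for no effect and ±100 for the full control effect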); conditions: Jurkat NFAT-bla M1, carbachol, beta-lactamase ratio, 5 h; at 17.2 µM (top of the series) unless noted
# Method in brief: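 Jurkat cells with NFAT-driven β-lactamase reporter and co-expressed M1 receptor, stimulated with carbachol (final 1 uM, ~EC50), compound titration, 5 h at 37 °C. CCF4 loaded 1 h at RT; 460/530 nm ratio gave %activity and AC50.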
# [3] = Stat Signaling Pathway (AID 446; active = well fitted curve in either direction with a large enough effect, not every such curve was filed as active;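 note: ME-180 cervical cancer cells given 40 pM IL-6 alongside compound; SIE-controlled beta-lactamase reporter measured as 460/530 nm FRET emission ratio; % is set by controls: 0 for no effect and ±100 for the full control effect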); conditions: ME-180 (cervical carcinoma) SIE beta-lactamase reporter, IL-6 stimulated, 5 h; at 17.2 µM (top of the series) unless noted
# Method in brief: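 Compound effects on IL-6-induced STAT reporter activity were measured in ME-180 cells. After overnight culture, cells were co-treated with 40 pM IL-6 for 5 hrs before beta-lactamase substrate loading at room temperature.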
# [4] = molecular target: Glucocorticoid receptor (Homo sapiens) (UniProt P04150); test: GR-GFP Redistribution (AID 450;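 active = compounds whose dose series gives a full or clear partial fitted curve of increased nuclear translocation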; note: potency is the fitted concentration of half-maximal effect)
# Sequence of Glucocorticoid receptor (Homo sapiens) (P04150 whole entry, looked up, the tested form may be a part): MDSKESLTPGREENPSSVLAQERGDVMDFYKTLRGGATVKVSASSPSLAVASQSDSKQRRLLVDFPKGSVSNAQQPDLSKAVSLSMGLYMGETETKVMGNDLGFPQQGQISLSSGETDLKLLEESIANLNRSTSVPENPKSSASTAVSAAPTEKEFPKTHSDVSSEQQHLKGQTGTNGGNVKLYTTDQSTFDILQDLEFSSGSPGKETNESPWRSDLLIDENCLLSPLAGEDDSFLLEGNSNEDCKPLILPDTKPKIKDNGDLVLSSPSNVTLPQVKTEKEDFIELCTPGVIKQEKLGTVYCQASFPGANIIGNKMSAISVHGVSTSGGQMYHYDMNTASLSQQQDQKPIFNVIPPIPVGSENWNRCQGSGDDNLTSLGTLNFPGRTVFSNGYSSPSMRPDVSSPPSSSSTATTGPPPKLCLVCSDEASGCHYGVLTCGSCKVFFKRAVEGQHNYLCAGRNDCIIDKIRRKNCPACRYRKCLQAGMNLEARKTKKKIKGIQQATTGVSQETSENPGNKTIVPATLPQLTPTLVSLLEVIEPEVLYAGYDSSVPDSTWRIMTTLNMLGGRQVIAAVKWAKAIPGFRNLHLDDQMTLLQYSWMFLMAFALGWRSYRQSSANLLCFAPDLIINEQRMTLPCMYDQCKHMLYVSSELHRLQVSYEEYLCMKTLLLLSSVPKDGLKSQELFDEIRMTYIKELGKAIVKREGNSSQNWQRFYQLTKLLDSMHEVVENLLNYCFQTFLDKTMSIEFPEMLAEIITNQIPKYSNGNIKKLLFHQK
# [5] = molecular target: Glucocorticoid receptor (Homo sapiens) (UniProt P04150); test: GR-EFC Redistribution (AID 451; calls by dose curve; note: potency is the fitted concentration of half-maximal effect); conditions: CHO-K1 GR-EFC translocation, beta-gal luminescence, 2 h
# Method in brief: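 CHO-K1 cells expressing nuclear EA and GR-ED fragments of b-gal; compounds titrated up to 46 uM final, 2 h at 37 C. GR nuclear translocation read as complemented b-gal luminescence after 1 h RT detection.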
# [6] = molecular target: Mitogen-activated protein kinase 10 (Mus musculus) (UniProt Q61831); test: JNK3 AlphaScreen Assay (AID 530; active = well fitted curve in either direction with a large enough effect, not every such curve was filed as active;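 note: kinase came from lysate of stimulated human HepG2 cells; signal reports phosphorylation of biotinylated GST-cJun 1-79 at Ser73 with 10 µM ATP; % is set by controls: 0 for no effect and ±100 for the full control effect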)
# Method in brief: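 Activity was read by AlphaScreen after JNK3-containing HepG2 lysate (cytokine pre-activated) phosphorylated biotinylated GST-cJun with 10 uM ATP at room temperature. Phospho-Ser73 cJun antibody with Protein-A acceptor beads provided detection.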
# [7] = molecular target: 3',5'-cyclic-AMP phosphodiesterase 4B (Homo sapiens) (UniProt Q07343); test: qHTS Assay for Inhibitors of PDE-IV (AID 607; active = well fitted activation curve with a large enough effect in the main read-out, with a control signal flat, not every such curve was filed as active; note: % of control where 0% means no effect)
# Sequence of 3',5'-cyclic-AMP phosphodiesterase 4B (Homo sapiens) (Q07343 whole entry, looked up): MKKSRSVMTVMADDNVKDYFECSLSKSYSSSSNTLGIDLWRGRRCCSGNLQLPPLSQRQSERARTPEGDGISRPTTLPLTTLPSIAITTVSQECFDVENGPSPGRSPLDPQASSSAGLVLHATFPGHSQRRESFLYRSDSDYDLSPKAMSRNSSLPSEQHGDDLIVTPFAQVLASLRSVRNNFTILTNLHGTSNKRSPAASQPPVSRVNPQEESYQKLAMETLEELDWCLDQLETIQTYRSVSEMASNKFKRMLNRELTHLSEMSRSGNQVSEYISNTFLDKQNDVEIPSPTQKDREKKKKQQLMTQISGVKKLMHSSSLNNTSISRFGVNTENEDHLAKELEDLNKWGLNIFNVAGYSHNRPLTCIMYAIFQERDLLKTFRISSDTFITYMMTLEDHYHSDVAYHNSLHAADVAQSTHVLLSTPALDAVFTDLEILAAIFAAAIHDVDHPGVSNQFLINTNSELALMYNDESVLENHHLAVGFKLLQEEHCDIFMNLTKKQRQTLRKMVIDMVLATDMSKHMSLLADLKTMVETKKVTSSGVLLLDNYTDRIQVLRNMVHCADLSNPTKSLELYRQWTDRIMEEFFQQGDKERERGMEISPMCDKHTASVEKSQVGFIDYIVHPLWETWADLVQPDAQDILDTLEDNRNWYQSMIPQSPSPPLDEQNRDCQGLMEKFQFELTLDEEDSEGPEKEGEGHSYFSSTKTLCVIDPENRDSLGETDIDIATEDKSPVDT
# Method in brief: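 ACTOne HEK293 cells carry a modified cAMP-gated CNG channel and express endogenous PDE4; plated 1000 cells/well, compounds up to 22.9 uM final. Membrane-potential dye fluorescence (ex 535/em 590) was read; parental cells received 10 uM forskolin + 100 uM RO 20-1724.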
# [8] = molecular target: ATP-dependent 6-phosphofructokinase (Trypanosoma brucei brucei) (UniProt O15648); test: qHTS Assay to Find Inhibitors of T. brucei phosphofructokinase: hit validation (AID 492961); note: % is set by controls: 0 for no effect and ±100 for the full control effect
# Sequence of ATP-dependent 6-phosphofructokinase (Trypanosoma brucei brucei) (O15648 whole entry, looked up): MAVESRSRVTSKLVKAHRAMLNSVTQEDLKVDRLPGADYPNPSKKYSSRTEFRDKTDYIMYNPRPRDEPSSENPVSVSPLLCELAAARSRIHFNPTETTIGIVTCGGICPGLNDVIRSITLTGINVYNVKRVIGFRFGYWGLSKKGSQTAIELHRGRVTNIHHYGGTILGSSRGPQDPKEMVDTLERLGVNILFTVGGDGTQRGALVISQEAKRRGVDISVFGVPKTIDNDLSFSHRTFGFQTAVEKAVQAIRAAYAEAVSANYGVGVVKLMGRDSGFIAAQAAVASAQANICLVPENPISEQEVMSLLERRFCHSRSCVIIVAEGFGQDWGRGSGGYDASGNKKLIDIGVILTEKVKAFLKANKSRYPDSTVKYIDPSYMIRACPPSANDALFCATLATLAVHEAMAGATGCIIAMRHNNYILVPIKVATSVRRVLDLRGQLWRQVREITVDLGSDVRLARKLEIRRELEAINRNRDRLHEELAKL
# Method in brief: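 Luminescence from ADP-Glo reports ADP generated as T. brucei PFK (1.25 nM) phosphorylates 0.5 mM fructose-6-phosphate using 0.1 mM ATP. Reactions ran 45 min at room temperature, pH 8.0.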
# [9] = S16 Schwann cell PMP22 intronic element firefly luciferase assay (AID 624032); note: potency is the fitted concentration of half-maximal effect; nearly all actives have a fitted effect of over 30% in size
# Method in brief: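 Rat S16 Schwann cells stably carrying firefly luciferase driven by a PMP22 intronic element, in 10% FBS, treated 24 h at 37 C. ONE-Glo luminescence normalized to PTC124 control and DMSO (0%); curves classed by r2, magnitude and activity.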
# [10] = qHTS profiling for inhibitors of Plasmodium falciparum proliferation (AID 504749); note: potency is the fitted concentration of half-maximal effect; nearly all actives have a fitted effect of over 60% in size; conditions: P. falciparum in erythrocytes, SYBR Green DNA, 72 h
# Method in brief: (§1)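 Each compound contacts P. falciparum-infected red blood cells for 72 h at 37 C; lysis buffer (Tris, EDTA, saponin, Triton X, SYBR Green I) is added and fluorescence measured next morning; values normalized to controls.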
# 3D7 = test: as above; conditions: P. falciparum in erythrocytes, SYBR Green DNA, 72 h; series mostly up to 28.7 µM
# Method in brief: as §1
# 7G8 = test: as above; conditions: P. falciparum in erythrocytes, SYBR Green DNA, 72 h; series mostly up to 28.7 µM
# Method in brief: as §1
# AA1029 = test: as above; conditions: P. falciparum in erythrocytes, SYBR Green DNA, 72 h; series mostly up to 28.7 µM
# Method in brief: as §1
# AS120 = test: as above; conditions: P. falciparum in erythrocytes, SYBR Green DNA, 72 h; series mostly up to 28.7 µM
# Method in brief: as §1
# ATS189 = test: as above; conditions: P. falciparum in erythrocytes, SYBR Green DNA, 72 h; series mostly up to 28.7 µM
# Method in brief: as §1
# ATS95 = test: as above; conditions: P. falciparum in erythrocytes, SYBR Green DNA, 72 h; series mostly up to 28.7 µM
# Method in brief: as §1
# C2A = test: as above; conditions: P. falciparum in erythrocytes, SYBR Green DNA, 72 h; series mostly up to 28.7 µM
# Method in brief: as §1
# CP185 = test: as above; conditions: P. falciparum in erythrocytes, SYBR Green DNA, 72 h; series mostly up to 28.7 µM
# Method in brief: as §1
# CP191 = test: as above; conditions: P. falciparum in erythrocytes, SYBR Green DNA, 72 h; series mostly up to 28.7 µM
# Method in brief: as §1
# CP192 = test: as above; conditions: P. falciparum in erythrocytes, SYBR Green DNA, 72 h; series mostly up to 28.7 µM
# Method in brief: as §1
# CP194 = test: as above; conditions: P. falciparum in erythrocytes, SYBR Green DNA, 72 h; series mostly up to 28.7 µM
# Method in brief: as §1
# CP201 = test: as above; conditions: P. falciparum in erythrocytes, SYBR Green DNA, 72 h; series mostly up to 28.7 µM
# Method in brief: as §1
# CP203 = test: as above; conditions: P. falciparum in erythrocytes, SYBR Green DNA, 72 h; series mostly up to 28.7 µM
# Method in brief: as §1
# CP211 = test: as above; conditions: P. falciparum in erythrocytes, SYBR Green DNA, 72 h; series mostly up to 28.7 µM
# Method in brief: as §1
# CP215 = test: as above; conditions: P. falciparum in erythrocytes, SYBR Green DNA, 72 h; series mostly up to 28.7 µM
# Method in brief: as §1
# CP217 = test: as above; conditions: P. falciparum in erythrocytes, SYBR Green DNA, 72 h; series mostly up to 28.7 µM
# Method in brief: as §1
# CP237 = test: as above; conditions: P. falciparum in erythrocytes, SYBR Green DNA, 72 h; series mostly up to 28.7 µM
# Method in brief: as §1
# CP238 = test: as above; conditions: P. falciparum in erythrocytes, SYBR Green DNA, 72 h; series mostly up to 28.7 µM
# Method in brief: as §1
# CP247 = test: as above; conditions: P. falciparum in erythrocytes, SYBR Green DNA, 72 h; series mostly up to 28.7 µM
# Method in brief: as §1
# CP250 = test: as above; conditions: P. falciparum in erythrocytes, SYBR Green DNA, 72 h; series mostly up to 28.7 µM
# Method in brief: as §1
# CP252 = test: as above; conditions: P. falciparum in erythrocytes, SYBR Green DNA, 72 h; series mostly up to 28.7 µM
# Method in brief: as §1
# CP256 = test: as above; conditions: P. falciparum in erythrocytes, SYBR Green DNA, 72 h; series mostly up to 28.7 µM
# Method in brief: as §1
# CP260 = test: as above; conditions: P. falciparum in erythrocytes, SYBR Green DNA, 72 h; series mostly up to 28.7 µM
# Method in brief: as §1
structure (smiles),measurement,setting,value
CC[C@]1([C@H]2O[C@@H]([C@@H]3O[C@](O)(CO)[C@@H](C)C[C@H]3C)C[C@H]2C)CC[C@@H]([C@]2(C)CC[C@@]3(C[C@@H](O)[C@@H](C)[C@@H]([C@H](C)[C@H](OC)[C@H](C)C(=O)O)O3)O2)O1,Potency,[1],inactive
same,"activity change, negative = inhibition",[2],20.4%
same,"activity, negative = inhibition",[3],-3.04%
same,Potency,[4],> 20.6 µM
same,Potency,[5],> 20.6 µM
same,Potency,[6],inactive
same,Potency,[7],inactive
same,Potency,[8],inactive
same,Potency,[9],0.51 µM (active)
same,Potency,[10]; parasite line A,0.0251 µM (active)
same,Potency,[10]; parasite line B,0.0251 µM (active)
same,Potency,3D7,0.0251 µM (active)
same,Potency,7G8,0.0158 µM (active)
same,Potency,AA1029,0.0398 µM (active)
same,Potency,AS120,0.0224 µM (active)
same,Potency,ATS189,0.0501 µM (active)
same,Potency,ATS95,0.0501 µM (active)
same,Potency,C2A,0.0282 µM (active)
same,Potency,CP185,0.0501 µM (active)
same,Potency,CP191,0.0316 µM (active)
same,Potency,CP192,0.0338 µM (active)
same,Potency,CP194,0.0338 µM (active)
same,Potency,CP201,0.0426 µM (active)
same,Potency,CP203,0.0239 µM (active)
same,Potency,CP211,0.0338 µM (active)
same,Potency,CP215,0.0338 µM (active)
same,Potency,CP217,0.0398 µM (active)
same,Potency,CP237,0.0178 µM (active)
same,Potency,CP238,0.0355 µM (active)
same,Potency,CP247,0.0316 µM (active)
same,Potency,CP250,0.0398 µM (active)
same,Potency,CP252,0.0355 µM (active)
same,Potency,CP256,0.0501 µM (active)
same,Potency,CP260,0.02 µM (active)
